Among the data in publication PMC9911399, “Two distinct binding modes provide the RNA-binding protein RbFox with extraordinary sequence specificity” are binding signal values, retold here.

Positions count from the first letter of the chain named. The full ranking holds about 16,000 sequences; the median of “ka relative to ugcaugu” is about 0.0091, and the highest 2% start at about 0.032. The list comes from a sample in which the highest values are over-represented; it also holds similar and randomly drawn sequences.

The labels stand for the following.
B1: AGCCGGG (DNA:RNA)
RNA: GGGAGACCGGAAUUCAGAUUGUCCAGCCGGGUUAAAUCCCGUCGUAGCCACCA
DNA 1: CAATCTGAATTCCGGTCTCCC
DNA 2: TGGTGGCTACGACGGGATT
B2: GUUCCGG (DNA:RNA)
RNA: B1 RNA with A25G, G26U, C27U, G29C
DNA 1: CAATCTGAATTCCGGTCTCCC
DNA 2: TGGTGGCTACGACGGGATT
B3: UUCCAAA (DNA:RNA)
RNA: B1 RNA with A25U, G26U, G29A, G30A, G31A
DNA 1: CAATCTGAATTCCGGTCTCCC
DNA 2: TGGTGGCTACGACGGGATT
B4: GACAUUG (DNA:RNA)
RNA: B1 RNA with A25G, G26A, C28A, G29U, G30U
DNA 1: CAATCTGAATTCCGGTCTCCC
DNA 2: TGGTGGCTACGACGGGATT
B5: GCUAGUA (DNA:RNA)
RNA: B1 RNA with A25G, G26C, C27U, C28A, G30U, G31A
DNA 1: CAATCTGAATTCCGGTCTCCC
DNA 2: TGGTGGCTACGACGGGATT
B6: GCAAACC (DNA:RNA)
RNA: GGGAGACCGGAAUUCAGAUUGUCCGCAAACCUUAAAUCCCGUCGUAGCCACCA
DNA 1: CAATCTGAATTCCGGTCTCCC
DNA 2: TGGTGGCTACGACGGGATT
B7: GCGUGGG (DNA:RNA)
RNA: B1 RNA with A25G, G26C, C27G, C28U
DNA 1: CAATCTGAATTCCGGTCTCCC
DNA 2: TGGTGGCTACGACGGGATT
B8: AGAAUCG (DNA:RNA)
RNA: B1 RNA with C27A, C28A, G29U, G30C
DNA 1: CAATCTGAATTCCGGTCTCCC
DNA 2: TGGTGGCTACGACGGGATT
B9: AAGCGGU (DNA:RNA)
RNA: B1 RNA with G26A, C27G, G31U
DNA 1: CAATCTGAATTCCGGTCTCCC
DNA 2: TGGTGGCTACGACGGGATT
B10: AAAGAAG (DNA:RNA)
RNA: B1 RNA with G26A, C27A, C28G, G29A, G30A
DNA 1: CAATCTGAATTCCGGTCTCCC
DNA 2: TGGTGGCTACGACGGGATT
B11: GCGCUUC (DNA:RNA)
RNA: B6 RNA with A27G, A28C, A29U, C30U
DNA 1: CAATCTGAATTCCGGTCTCCC
DNA 2: TGGTGGCTACGACGGGATT
B12: GCUUCUG (DNA:RNA)
RNA: B6 RNA with A27U, A28U, A29C, C30U, C31G
DNA 1: CAATCTGAATTCCGGTCTCCC
DNA 2: TGGTGGCTACGACGGGATT
B13: GCUUCCG (DNA:RNA)
RNA: B6 RNA with A27U, A28U, A29C, C31G
DNA 1: CAATCTGAATTCCGGTCTCCC
DNA 2: TGGTGGCTACGACGGGATT
B14: GUCCCGC (DNA:RNA)
RNA: B1 RNA with A25G, G26U, G29C, G31C
DNA 1: CAATCTGAATTCCGGTCTCCC
DNA 2: TGGTGGCTACGACGGGATT
B15: CGUCCGC (DNA:RNA)
RNA: B1 RNA with A25C, C27U, G29C, G31C
DNA 1: CAATCTGAATTCCGGTCTCCC
DNA 2: TGGTGGCTACGACGGGATT
B16: GCUUGUG (DNA:RNA)
RNA: B1 RNA with A25G, G26C, C27U, C28U, G30U
DNA 1: CAATCTGAATTCCGGTCTCCC
DNA 2: TGGTGGCTACGACGGGATT
B17: ACUGUGU (DNA:RNA)
RNA: B1 RNA with G26C, C27U, C28G, G29U, G31U
DNA 1: CAATCTGAATTCCGGTCTCCC
DNA 2: TGGTGGCTACGACGGGATT
B18: ACCCUUU (DNA:RNA)
RNA: B1 RNA with G26C, G29U, G30U, G31U
DNA 1: CAATCTGAATTCCGGTCTCCC
DNA 2: TGGTGGCTACGACGGGATT
B19: GACAGCA (DNA:RNA)
RNA: B6 RNA with C26A, A27C, A29G, C31A
DNA 1: CAATCTGAATTCCGGTCTCCC
DNA 2: TGGTGGCTACGACGGGATT
B20: GUGAAUA (DNA:RNA)
RNA: B6 RNA with C26U, A27G, C30U, C31A
DNA 1: CAATCTGAATTCCGGTCTCCC
DNA 2: TGGTGGCTACGACGGGATT
B21: UGGGGAG (DNA:RNA)
RNA: B1 RNA with A25U, C27G, C28G, G30A
DNA 1: CAATCTGAATTCCGGTCTCCC
DNA 2: TGGTGGCTACGACGGGATT
B22: UGGGUGU (DNA:RNA)
RNA: B1 RNA with A25U, C27G, C28G, G29U, G31U
DNA 1: CAATCTGAATTCCGGTCTCCC
DNA 2: TGGTGGCTACGACGGGATT
B23: UGGAAGU (DNA:RNA)
RNA: B1 RNA with A25U, C27G, C28A, G29A, G31U
DNA 1: CAATCTGAATTCCGGTCTCCC
DNA 2: TGGTGGCTACGACGGGATT
B24: UGGGAGU (DNA:RNA)
RNA: B1 RNA with A25U, C27G, C28G, G29A, G31U
DNA 1: CAATCTGAATTCCGGTCTCCC
DNA 2: TGGTGGCTACGACGGGATT
B25: CUGGAAG (DNA:RNA)
RNA: B1 RNA with A25C, G26U, C27G, C28G, G29A, G30A
DNA 1: CAATCTGAATTCCGGTCTCCC
DNA 2: TGGTGGCTACGACGGGATT
B26: UGGUGUU (DNA:RNA)
RNA: B1 RNA with A25U, C27G, C28U, G30U, G31U
DNA 1: CAATCTGAATTCCGGTCTCCC
DNA 2: TGGTGGCTACGACGGGATT
B27: CUGGUGU (DNA:RNA)
RNA: B1 RNA with A25C, G26U, C27G, C28G, G29U, G31U
DNA 1: CAATCTGAATTCCGGTCTCCC
DNA 2: TGGTGGCTACGACGGGATT
B28: UGGGGUG (DNA:RNA)
RNA: B1 RNA with A25U, C27G, C28G, G30U
DNA 1: CAATCTGAATTCCGGTCTCCC
DNA 2: TGGTGGCTACGACGGGATT
B29: UGGGGAA (DNA:RNA)
RNA: B1 RNA with A25U, C27G, C28G, G30A, G31A
DNA 1: CAATCTGAATTCCGGTCTCCC
DNA 2: TGGTGGCTACGACGGGATT
B30: UGGGAAG (DNA:RNA)
RNA: B1 RNA with A25U, C27G, C28G, G29A, G30A
DNA 1: CAATCTGAATTCCGGTCTCCC
DNA 2: TGGTGGCTACGACGGGATT
B31: UGGAGUU (DNA:RNA)
RNA: B1 RNA with A25U, C27G, C28A, G30U, G31U
DNA 1: CAATCTGAATTCCGGTCTCCC
DNA 2: TGGTGGCTACGACGGGATT
B32: UGGUGGG (DNA:RNA)
RNA: B1 RNA with A25U, C27G, C28U
DNA 1: CAATCTGAATTCCGGTCTCCC
DNA 2: TGGTGGCTACGACGGGATT

The assay deals with T1, RBFOX1 RRM (Homo sapiens, UniProt Q9NWB1 109-208).
T1 sequence: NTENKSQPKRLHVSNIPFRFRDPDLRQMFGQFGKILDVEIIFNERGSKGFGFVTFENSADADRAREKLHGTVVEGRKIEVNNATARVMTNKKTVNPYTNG
Kind of assay: EMSA; HiTS-Eq, 1 nM pool, 10 min; buffer printed only for the single-RNA assays: 10 mM Tris pH 7.5, 150 mM NaCl, 3.4 mM EDTA, 0.001% NP-40, 30 C. The settings on record: tags: His6 N-terminal (pET28a); label: 5' 32P. A digest of the protocol:
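A pool of RNA with 7 randomized nucleotides, 5′-radiolabelled and with DNA-annealed flanks, was equilibrated at 1 nM for 10 min in 50 µL with purified RbFox RRM, wild type or mutant, across increasing protein concentrations. Free RNA was separated by 8% native PAGE, excised, reverse-transcribed, barcoded by PCR and sequenced. Relative association constants were obtained from read-count changes of each RNA species versus the control reaction and normalised to the cognate motif.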
In general terms: Mobility shift assays separate free from complexed probe on a gel.
As for B1, the binding signal was 0.0115 KA relative to UGCAUGU.

B2: the binding signal was 0.0142 KA relative to UGCAUGU.

For B3, the binding signal is 0.00275 KA relative to UGCAUGU.

For the molecule B4, the binding signal is 0.0146 KA relative to UGCAUGU.

For B5, the binding signal is 0.0137 KA relative to UGCAUGU.

On to B6, for which the binding signal was 0.00398 KA relative to UGCAUGU.

As to B7, the binding signal is 0.0174 KA relative to UGCAUGU.

Consider B8, for which the binding signal was 0.00981 KA relative to UGCAUGU.

In the case of B9, the binding signal is 0.00838 KA relative to UGCAUGU.

In the case of B10, the binding signal is 0.00539 KA relative to UGCAUGU.

Regarding B11, the binding signal was 0.0175 KA relative to UGCAUGU.

B12: the binding signal was 0.0318 KA relative to UGCAUGU.

B13: the binding signal was 0.0121 KA relative to UGCAUGU.

With B14, the binding signal was 0.0018 KA relative to UGCAUGU.

As to B15, the binding signal is 0.00928 KA relative to UGCAUGU.

B16: the binding signal was 0.0418 KA relative to UGCAUGU.

As to B17, the binding signal is 0.016 KA relative to UGCAUGU.

With B18, the binding signal is 0.00524 KA relative to UGCAUGU.

As for B19, the binding signal was 0.0143 KA relative to UGCAUGU.

As for B20, the binding signal is 0.00781 KA relative to UGCAUGU.

On to B21, for which the binding signal is 0.0199 KA relative to UGCAUGU.

Consider B22, for which the binding signal was 0.0478 KA relative to UGCAUGU.

B23: the binding signal was 0.0205 KA relative to UGCAUGU.

B24: the binding signal is 0.0357 KA relative to UGCAUGU.

In the case of B25, the binding signal is 0.0188 KA relative to UGCAUGU.

In the case of B26, the binding signal was 0.0267 KA relative to UGCAUGU.

Turning to B27, the binding signal is 0.0254 KA relative to UGCAUGU.

With B28, the binding signal is 0.0422 KA relative to UGCAUGU.

Regarding B29, the binding signal was 0.0174 KA relative to UGCAUGU.

Take B30: the binding signal was 0.0374 KA relative to UGCAUGU.

As to B31, the binding signal is 0.0241 KA relative to UGCAUGU.

Turning to B32, the binding signal is 0.0153 KA relative to UGCAUGU.
